In PubChem BioAssay (NCI):
The panel holds about 83,000 compounds, 20% with a hit somewhere; the sample as a whole holds those more often.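 In brief: 96-well plates, 48 h treatment, single concentration, percent growth endpoint.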 Values without a mark were called inactive. The source made the active and inactive calls. Rule for the calls: active = growth percent below 10; inactive = the rest.

How the values were obtained:
Test in all cases: NCI-60 one-dose screen, 48 h (100 = growth as untreated, 0 = no growth, -100 = all killed)
Conditions in all cases: 10 µM unless noted
NCI-H226 lung = test system: NCI-H226 lung
NCI-H322M lung = test system: NCI-H322M lung
HOP-62 NSCLC = test system: HOP-62 NSCLC
NCI-H460 lung = test system: NCI-H460 lung
HOP-92 NSCLC = test system: HOP-92 NSCLC
NCI-H522 lung = test system: NCI-H522 lung
A549/ATCC NSCLC = test system: A549/ATCC NSCLC
786-0 renal = test system: 786-0 renal
COLO 205 colon = test system: COLO 205 colon
DU-145 prostate = test system: DU-145 prostate
K-562 leukemia = test system: K-562 leukemia
MALME-3M melanoma = test system: MALME-3M melanoma
MDA-MB-231 breast = test system: MDA-MB-231 breast
RXF 393 renal = test system: RXF 393 renal
SF-268 CNS = test system: SF-268 CNS
SF-295 CNS = test system: SF-295 CNS
SF-539 CNS = test system: SF-539 CNS
UACC-257 melanoma = test system: UACC-257 melanoma
M14 melanoma = test system: M14 melanoma

Row | Structure (SMILES) | growth (NCI-H226 lung) | growth (NCI-H322M lung) | growth (HOP-62 NSCLC) | growth (NCI-H460 lung) | growth (HOP-92 NSCLC) | growth (NCI-H522 lung) | growth (A549/ATCC NSCLC) | growth (786-0 renal) | growth (COLO 205 colon) | growth (DU-145 prostate) | growth (K-562 leukemia) | growth (MALME-3M melanoma) | growth (MDA-MB-231 breast) | growth (RXF 393 renal) | growth (SF-268 CNS) | growth (SF-295 CNS) | growth (SF-539 CNS) | growth (UACC-257 melanoma) | growth (M14 melanoma)
1 | COc1ccc(NC(=O)[C@@H](N)Cc2ccccc2)cc1C(=O)Nc1cccc(C2CC(=O)c3c(cc(OC)c(OC)c3OC)O2)c1 (some centres undefined) | 69.8% | 79.3% | 86.8% | 54.7% | 44.4% | 39.6% | 68.9% | 72.2% | 78.4% | 58.1% | 17.5% | 66% | 63% | 73.7% | 60.5% | 127% | 82.4% | 95.5% | 65%
2 | OCNc1ccc(-n2cnc3cc(-c4ccc(O)cc4)ccc32)cc1C(F)(F)F | 51% | 46.3% | 34.9% | 9.72% (active) | 65.1% | -15.7% (active) | 22.4% | 22.7% | 43.5% | 28.6% | 17.2% | 26.6% | 38.6% | 47.5% | 24.7% | 4.48% (active) | 23.5% | 58.4% | 11.9%
3 | CCN(CC)c1ccc(/C=N/Nc2nc(-c3ccc(Br)cc3)cs2)c(O)c1 | 31.7% | 96.9% | 110% | 89.3% | 104% | 17% | 90.5% | 49.9% | 58.3% | 91.7% | 4.62% (active) | 53.4% | 95.9% | 64.9% | 99.7% | 91.5% | 52.3% | 91.7% | 54.5%
4 | C#CCOc1cc(N(CC)CC)ccc1C(C(=O)NC(C)(C)C)N(C(=O)C1CCc2cc(F)ccc2O1)c1ccc(F)c(Cl)c1 (centres undefined) | 62.8% | 89.5% | 77.5% | 53.2% | 48.2% | 60.5% | 65.9% | 58.7% | 63.1% | 78.9% | 35.7% | 81.7% | 55.5% | 59.3% | 49.8% | 72.8% | 77.9% | 58.2% | 63.3%
5 | COc1ccc(NC(=O)[C@H](C)N)cc1C(=O)Nc1cccc(C2CC(=O)c3c(cc(OC)c(OC)c3OC)O2)c1 (some centres undefined) | 85.5% | 96.9% | 113% | 96.9% | 69.4% | 81.7% | 93.4% | 91.1% | 115% | 86.6% | 75.8% | 105% | 87.3% | 92.8% | 81.5% | 119% | 89.3% | 107% | 110%
6 | Cc1ccc(NC(=O)CN2CCN(c3ncnc4c3cnn4-c3ccccc3)CC2)cc1 | 76.5% | 86.5% | 95.6% | 74% | 90.9% | -41.1% (active) | 89.1% | 105% | 111% | 92.5% | 59.8% | 90.8% | 80.6% | 86.7% | 80.7% | 116% | 84.6% | 92.8% | 100%
7 | Cc1cc2nc3c4ccccc4n(CCNCCN(C)C)c3nc2cc1C | 53.3% | 36.3% | 45.3% | 5.46% (active) | 10.5% | 17.7% | 20.4% | 20.4% | -71.5% (active) | 17.2% | 0.435% (active) | -96.6% (active) | 1.93% (active) | -34.7% (active) | 42.5% | 20.2% | -79.8% (active) | -72.8% (active) | -79.9% (active)
8 | CC(=O)c1c(N)c(C#N)cn1-c1ccc(Cl)cc1Cl | 80.6% | 101% | 94.6% | 111% | 98.6% | 82.3% | 95.8% | 99.2% | 105% | 113% | 95.1% | 107% | 99.7% | 104% | 107% | 116% | 99.9% | 106% | 98.9%
9 | COc1ccc2[nH]cc(-c3nnc(N)nc3-c3cn(C)c4ncc(Br)cc34)c2c1 | 91.7% | 77.9% | 70.2% | 83.1% | 6.98% (active) | 50.3% | 84.3% | 52.5% | 102% | 93% | 52.5% | 121% | 45.8% | 27.1% | 81.4% | 83.1% | 66.5% | 106% | 105%
10 | O=[N+]([O-])c1ccc(/C=C/c2nc3ccccc3n3c(=S)[nH]nc23)cc1 | 65.3% | 84.1% | 80.2% | 78% | 68.2% | 63.6% | 77% | 102% | 104% | 88% | 70.5% | 101% | 85.9% | 78.7% | 80.1% | 125% | 98.4% | 94.8% | 84.4%
11 | Nc1nc(-c2ccccc2)c(N=Nc2ccc(Cl)cc2[N+](=O)[O-])s1 | 77.4% | 94.2% | 90.9% | 105% | 68% | 82.7% | 95.3% | 93.4% | 101% | 112% | 96.1% | 109% | 95.5% | 106% | 87.7% | 101% | 86.5% | 103% | 98.3%
12 | COc1ccc(/C=C/c2nc3ccccc3n3c(-c4ccc(Cl)cc4)nnc23)cc1 | 95% | 104% | 96.8% | 88.6% | 69.5% | 64.2% | 90.4% | 88.8% | 92.4% | 98.5% | 72.4% | 104% | 91.7% | 100% | 79.4% | 123% | 90.8% | 102% | 102%
13 | Cn1cc(-c2cc(N)n3nc(-c4cn(C)c5ccccc45)cc3n2)c2cc(Cl)ccc21 | 21.5% | -1.12% (active) | -52.1% (active) | -50.2% (active) | -58.2% (active) | -62.7% (active) | 2.54% (active) | -86% (active) | -80.1% (active) | 22% | 1.57% (active) | -77% (active) | -45.4% (active) | -73.7% (active) | -46.4% (active) | -53.8% (active) | -69.3% (active) | -59.9% (active) | -78.3% (active)
14 | C#C[C@]1(O)CC[C@H]2[C@@H]3CC=C4c5sc(-c6ccc(O)c(O)c6)nc5CC[C@]4(C)[C@H]3CC[C@@]21C | -65.4% (active) | -79.6% (active) | -83.1% (active) | -77.6% (active) | -53.8% (active) | -77.1% (active) | -78.6% (active) | -88.3% (active) | -80.2% (active) | -49.4% (active) | -51.3% (active) | -84% (active) | -77.8% (active) | -90.2% (active) | -76.7% (active) | -94.2% (active) | -93.2% (active) | -81.7% (active) | -87.7% (active)
15 | O=C(Nc1cccc(-n2cnc3cc(-c4ccc(O)cc4)ccc32)c1)C1CC1 | 13.8% | 48% | 44.7% | 7.41% (active) | 125% | 5.82% (active) | 27.4% | 25.8% | 34.2% | 28.5% | 12.2% | 46.3% | 32.3% | 14.1% | 34.9% | 6.04% (active) | -6.53% (active) | 73.3% | 40.5%
16 | Cn1cc(-c2cc(N)n3nc(-c4cn(C)c5ccccc45)cc3n2)c2cc(Br)ccc21 | 2.38% (active) | 7.11% (active) | -45.2% (active) | -24.2% (active) | -59% (active) | -62.7% (active) | 4.06% (active) | -85% (active) | -79.1% (active) | 27.7% | 0.853% (active) | -72.9% (active) | -41.2% (active) | -70.1% (active) | -47.3% (active) | -53.4% (active) | -72.3% (active) | -71% (active) | -74.4% (active)
